# Measurements: PubChem BioAssay (NCATS)
# Records with an inconclusive call do not appear. Entries that show only a call come without a potency. Activity calls are given as the source filed them. The call rests on the fitted dose curve; in most records, active means well fitted inhibition curve with a large enough effect; inconclusive means small, poorly fitted or top-dose-only effect; inactive means flat fitted curve, though single readings scatter. Numbered stars: 1 amine (or outer) side, 2 acyl side, 3 side chain; on linkers, the order of the positions; unused ones are H or OH. Bridge positions count the residues as written; N and C are the ends. Square brackets hold non-standard residues; d marks the D form. Peptide text beside a SMILES is read from it. I, II: the chains in the order shown. Actinocin(9to1) = Cc1c2oc3c(C)ccc(C(=O)[*:1])c3nc-2c(C(=O)[*:2])c(N)c1=O; NMeV = CN[C@H](C(=O)O)C(C)C; Sar = CNCC(=O)O
# Tests used:
# Test in all cases: qHTS profiling for inhibitors of Plasmodium falciparum proliferation (AID 504749); further: nearly all actives have a fitted effect of over 60% in size
# Conditions in all cases: P. falciparum in erythrocytes, SYBR Green DNA, 72 h; series mostly up to 28.7 µM
# CP265 = system: CP265
# Outline: (§1)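 Quantitative HTS: compounds pinned into medium, infected erythrocytes added (0.3% parasitemia, 2.5% hematocrit), 72 h culture at 37 C under 5% CO2. Saponin/Triton lysis with SYBR Green I, overnight RT, then fluorescence read.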
# CP266 = system: CP266
# Outline: as §1
# CP269 = system: CP269
# Outline: as §1
# CP291 = system: CP291
# Outline: as §1
# CP297 = system: CP297
# Outline: as §1
# CP305 = system: CP305
# Outline: as §1
# CP315 = system: CP315
# Outline: as §1
# CP325 = system: CP325
# Outline: as §1
# CP268 = system: CP268
# Outline: as §1
# CP286 = system: CP286
# Outline: as §1
# Potency means the concentration at half of the fitted maximal effect.
SMILES,Potency (CP265),Potency (CP266),Potency (CP269),Potency (CP291),Potency (CP297),Potency (CP305),Potency (CP315),Potency (CP325),Potency (CP268),Potency (CP286)
CN(C(=O)CN(CCO)CC(=O)N(C)C(C)(C)Cc1ccccc1)C(C)(C)Cc1ccccc1,inactive,inactive,inactive,inactive,inactive,inactive,inactive,inactive,–,–
CCCCN1CCCC1C(=O)Nc1c(C)cc(C)cc1C (centres undefined),inactive,–,inactive,inactive,–,inactive,inactive,inactive,inactive,inactive
CCOC(=O)c1cccc(N)c1,inactive,–,–,–,15.1 µM (active),–,–,–,–,inactive
OC(CCN1CCCCC1)(c1ccccc1)c1ccccc1,8.91 µM (active),inactive,–,–,6.01 µM (active),–,–,–,–,11.2 µM (active)
C[C@@H](CN(C)C)CN1c2ccccc2Sc2ccccc21,inactive,inactive,–,inactive,inactive,inactive,inactive,inactive,–,inactive
CCN(CC)CCOC(=O)C(c1ccccc1)C1CCCCC1 (centres undefined),inactive,inactive,inactive,–,inactive,inactive,inactive,inactive,–,inactive
CCOc1ccc2nc3cc(N)ccc3c(N)c2c1,11.2 µM (active),–,9.53 µM (active),12 µM (active),15.1 µM (active),9.53 µM (active),4.26 µM (active),–,15.1 µM (active),1.41 µM (active)
C=C(CC)C(=O)c1ccc(OCC(=O)O)c(Cl)c1Cl,inactive,inactive,–,–,inactive,–,–,inactive,–,10 µM (active)
Cc1cc(N)c2cc(NC(=O)Nc3ccc4nc(C)cc(N)c4c3)ccc2n1,7.08 µM (active),–,2.39 µM (active),4.26 µM (active),4.78 µM (active),3.79 µM (active),7.57 µM (active),–,–,4.47 µM (active)
COc1cccc(CCc2ccccc2OCC(CN(C)C)OC(=O)CCC(=O)O)c1 (centres undefined),7.08 µM (active),–,6.75 µM (active),12 µM (active),3.38 µM (active),7.57 µM (active),15.1 µM (active),–,7.57 µM (active),5.62 µM (active)
NC(=O)C(=O)N/N=C/c1ccc([N+](=O)[O-])o1,inactive,–,–,–,–,–,–,–,–,inactive
CCCCC(CC)CN=C(N)NC(N)=NCCCCCCN=C(N)NC(N)=NCC(CC)CCCC (centres undefined),3.55 µM (active),–,1.51 µM (active),1.69 µM (active),3.38 µM (active),1.69 µM (active),1.35 µM (active),1.2 µM (active),1.69 µM (active),0.631 µM (active)
CN1CCN(CCCN2c3ccccc3Sc3ccc(S(=O)(=O)N(C)C)cc32)CC1,3.55 µM (active),inactive,–,–,–,–,inactive,–,–,–
CC(C)N=C(N)/N=C(\N)Nc1ccc(Cl)cc1,–,inactive,–,–,–,–,–,–,inactive,–
CN1CCC(=C2c3ccccc3Sc3ccccc32)CC1,7.08 µM (active),–,13.5 µM (active),9.53 µM (active),8.49 µM (active),–,–,–,–,11.2 µM (active)
COc1cc2c(cc1OC)C(=O)C(CC1CCN(Cc3ccccc3)CC1)C2 (centres undefined),–,inactive,inactive,inactive,inactive,inactive,inactive,inactive,inactive,inactive
Cc1c(F)c(N2CCNC(C)C2)cc2c1c(=O)c(C(=O)O)cn2C1CC1 (centres undefined),inactive,–,inactive,inactive,inactive,inactive,inactive,inactive,inactive,inactive
C[C@@H]1C[C@H]2[C@@H]3CCC4=CC(=O)C=C[C@]4(C)[C@@]3(F)[C@@H](O)C[C@]2(C)[C@H]1C(=O)CO,inactive,–,inactive,–,–,inactive,inactive,inactive,inactive,inactive
CC(=O)OCC(=O)[C@@]1(OC(C)=O)[C@@H](C)C[C@H]2[C@@H]3C[C@H](F)C4=CC(=O)C=C[C@]4(C)[C@@]3(F)[C@@H](O)C[C@@]21C,–,inactive,inactive,inactive,inactive,inactive,inactive,inactive,inactive,inactive
CN(C)CC/C=C1\c2ccccc2Sc2ccc(Cl)cc21,–,inactive,–,–,inactive,inactive,inactive,–,inactive,11.2 µM (active)
O=C(N/N=C/c1ccccc1O)c1ccncc1,–,–,–,–,inactive,–,–,–,–,5.01 µM (active)
CN(C)CCCOc1nn(Cc2ccccc2)c2ccccc12,–,inactive,inactive,–,inactive,inactive,inactive,inactive,–,inactive
CCN(CCCc1ccccc1)CCCc1ccccc1,–,inactive,–,–,–,inactive,inactive,–,–,–
CCN(CC)CCOc1ccc(C(O)(Cc2ccc(Cl)cc2)c2ccc(C)cc2)cc1 (centres undefined),–,–,15.1 µM (active),13.5 µM (active),16.9 µM (active),–,–,–,19 µM (active),10 µM (active)
"Cc1c2oc3c(C)ccc(C(=O)N[C@@H]4C(=O)N[C@H](C(C)C)C(=O)N5CCC[C@H]5C(=O)N(C)CC(=O)N(C)[C@@H](C(C)C)C(=O)O[C@@H]4C)c3nc-2c(C(=O)N[C@@H]2C(=O)N[C@H](C(C)C)C(=O)N3CCC[C@H]3C(=O)N(C)CC(=O)N(C)[C@@H](C(C)C)C(=O)O[C@@H]2C)c(N)c1=O (I: T[dV]P[Sar][NMeV] / II: T[dV]P[Sar][NMeV]; ester I:1-I:C, II:1-II:C; linker I:N-II:N via Actinocin(9to1))",–,0.0085 µM (active),0.006 µM (active),0.0054 µM (active),0.006 µM (active),0.0054 µM (active),0.0076 µM (active),0.0054 µM (active),0.0067 µM (active),0.0035 µM (active)
